Source: PubChem BioAssay
Compounds with a hit are over-represented: about 6.5% of the library has one in this group of screens.
FMDV antiviral – High Throughput Screening for Foot and Mouth Disease Virus Antivirals | 410,000 compounds, 1.2% hits | AID 1159524, 2015 | FMDV antiviral cell-based qHTS | Potency, µM (series often up to 57.9 µM), actives largely listed as inhibitors; calls by dose curve; tested in HEK293T cells; further: read-out not given here; nearly all actives have a fitted effect of over 45% in size
Vaccinia Venus – qHTS for Stage-Specific Inhibitors of Vaccinia Orthopoxvirus: Venus Reporter Primary qHTS. Potency, µM (highest dose often 36.5 µM), usual class: inhibitors. Vaccinia virus Venus reporter expression, fluorescence. 330,000 compounds, 0.46% hits; calls by dose curve; tested in A549 cells; further: nearly all actives have a fitted effect of over 30% in size
MARV entry inh – qHTS for inhibitors of binding or entry into cells for Marburg Virus; Marburg virus pseudotyped entry inhibition, cell reporter; Potency, µM (doses to about 37.8 µM), most hits filed as inhibitors; 300,000 compounds, 1.8% hits; AID 540276, 2011; calls by dose curve; tested in HEK293 cells
HCMV antiviral – qHTS Assay for inhibitors of the human cytomegalovirus (HCMV); HFF cells, HCMV-luciferase reporter, 72 h; stronger effect = lower value; activity change, negative = inhibition, % at 57.5 µM; 410,000 compounds, 4.5% hits; AID 1259415, 2018; in the data active means activity change below about -60%; inconclusive means no clear call, values can overlap the other calls; inactive means above about -39%
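Two-dose cell screen: HFF monolayers treated with compounds and infected with luciferase-expressing HCMV at 1 PFU/cell, 72 h at 37C, then lysed for luciferase measurement.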
Lassa entry inh – qHTS for Inhibitors of binding or entry into cells for Lassa Virus | AID 540256, 2011 | Lassa virus pseudotype entry inhibition, cell reporter | 300,000 compounds, 1.2% hits | Potency, µM (doses to about 37.9 µM), actives largely listed as inhibitors; calls by dose curve; tested in HEK293 cells; further: nearly all actives have a fitted effect of over 50% in size
VACV mCherry inh – qHTS for Stage-Specific Inhibitors of Vaccinia Orthopoxvirus: mCherry Reporter Primary qHTS. Vaccinia virus mCherry reporter infection, fluorescence. Potency, µM (top dose mostly 36.5 µM), hits mostly inhibitors. 310,000 compounds, 0.63% hits. AID 720579, 2013; calls by dose curve; tested in A549 cells; further: nearly all actives have a fitted effect of over 35% in size
Each line names hits and unclear results; the compound was inactive in the other large screens; ! = not confirmed by another sample.

c1cncc(-c2nc(NCC3CCCO3)c3ccccc3n2)c1 (centres undefined)	MARV entry inh inconclusive, Lassa entry inh inconclusive (no result: HCMV antiviral)
O=C1CN(C(=O)c2ccc(Cl)cc2Cl)C(c2ccc(F)cc2)c2cc(F)ccc2N1 (centres undefined)	Lassa entry inh inconclusive
Cc1ccc(S(=O)(=O)c2nc(S(C)(=O)=O)sc2N2CCN(C)CC2)cc1	HCMV antiviral -103.8 (no result: Vaccinia Venus, MARV entry inh, Lassa entry inh, VACV mCherry inh)
CCC(C)(C)c1ccc(OCCCC[n+]2ccccc2)c(C(C)(C)CC)c1	FMDV antiviral 31.6µM, HCMV antiviral -98.4 (no result: Vaccinia Venus, MARV entry inh, Lassa entry inh, VACV mCherry inh)
CC[C@H](C)[C@@H]1NC(=O)[C@@H](CC(C)C)NC(=O)[C@H](C(C)C)NC(=O)[C@H]2CSSC[C@H](NC1=O)C(=O)N2	FMDV antiviral 6.3µM, Vaccinia Venus 4.5µM, HCMV antiviral -106, VACV mCherry inh 5µM (no result: MARV entry inh, Lassa entry inh)
CC1CCc2cc(F)cc3c2N1C(=O)C(C(=O)Nc1cnccn1)C3=O (centres undefined)	none (no result: FMDV antiviral, MARV entry inh, HCMV antiviral, Lassa entry inh)
O=C(c1ccc2nc(Cc3ccccc3F)oc2c1)N1CCCC1	MARV entry inh inconclusive, Lassa entry inh 6.31µM
CCOc1ccc(/C=C/c2ccnc3ccccc23)cc1OCC	none (no result: FMDV antiviral, MARV entry inh, HCMV antiviral, Lassa entry inh)
C[C@H]1CCC[C@@H](O)CCC/C=C/c2cc(O)cc(O)c2C(=O)O1	FMDV antiviral 3.55µM, Vaccinia Venus inconclusive, MARV entry inh inconclusive, HCMV antiviral -105.3, VACV mCherry inh inconclusive
O=C(CCl)Nc1cccc2ncccc12	Vaccinia Venus inconclusive, MARV entry inh inconclusive, HCMV antiviral -98.6, Lassa entry inh inconclusive, VACV mCherry inh 3.55µM
COc1cc2c(c(OC)c1OC)-c1ccc(O)c(=O)cc1C(NC(C)=O)CC2 (centres undefined)	Vaccinia Venus inconclusive, MARV entry inh inconclusive (no result: HCMV antiviral)
Cc1ccnc(NC(=O)c2cccc(S(=O)(=O)N3CCN(c4ccccc4)CC3)c2)c1	FMDV antiviral inconclusive, MARV entry inh inconclusive, Lassa entry inh 5µM, VACV mCherry inh inconclusive
CN1CCc2c(sc(NC(=O)CSc3ccc(F)cc3)c2-c2nc3ccccc3s2)C1	none (no result: MARV entry inh)
CCOC(=O)c1ccc(N2C(=O)c3n[nH]c(-c4ccco4)c3C2c2ccc(C(=O)OC)cc2)cc1 (centres undefined)	FMDV antiviral inconclusive, MARV entry inh inconclusive, HCMV antiviral -80, Lassa entry inh inconclusive
Cc1ccc(N(C)C)cc1	none (no result: FMDV antiviral, Vaccinia Venus, MARV entry inh, Lassa entry inh, VACV mCherry inh)
Cc1c(Cl)cccc1NC(=O)CN1C(=O)c2ccccc2Sc2ncccc21	none (no result: MARV entry inh)
Cn1c(=O)oc2cc(S(=O)(=O)N3CCCC(C(=O)Nc4ccccn4)C3)ccc21 (centres undefined)	FMDV antiviral inconclusive (no result: MARV entry inh, Lassa entry inh)
Cc1ccccc1C(=O)Oc1cccc(Nc2ncnc3ccccc23)c1	FMDV antiviral 16µM, Vaccinia Venus inconclusive, MARV entry inh 11µM, Lassa entry inh 10µM, VACV mCherry inh inconclusive
Cn1c(=O)c2c(ncn2CCO)n(C)c1=O	none (no result: Lassa entry inh)
CC1(C)CC(=Cc2ccccc2[N+](=O)[O-])C(=O)c2ccccc21	none (no result: MARV entry inh, Lassa entry inh)
COCCNC(=S)NN=C1CCC(c2ccccc2)CC1 (centres undefined)	HCMV antiviral inconclusive, VACV mCherry inh inconclusive
CCc1ccc(C(O)(C(C)C)C(CN2CCOCC2)c2ccccc2)cc1 (centres undefined)	HCMV antiviral -77 (no result: Vaccinia Venus, MARV entry inh, Lassa entry inh, VACV mCherry inh)
CC[C@]1(c2cccc(C)c2)C(=O)N(C(=O)OC)N1C(=O)OC	FMDV antiviral inconclusive, Vaccinia Venus inconclusive, VACV mCherry inh 11µM (no result: MARV entry inh, Lassa entry inh)
Cc1ccsc1/C=N/NC(=O)CNC(=O)c1ccccc1	none (no result: Vaccinia Venus, MARV entry inh, Lassa entry inh, VACV mCherry inh)
O=C(O)COc1ccc2c3c(c(=O)oc2c1)CCCC3	HCMV antiviral -80
CC(C)Oc1ccc(CNC(=O)CC(c2ccccc2)c2cc(Cl)ccc2O)cc1 (centres undefined)	FMDV antiviral inconclusive, MARV entry inh inconclusive, Lassa entry inh 7.3µM (no result: Vaccinia Venus, VACV mCherry inh)
Cc1ccc(CS(=O)(=O)c2nc3c(c(N(C)C)n2)CCCC3)cc1	Vaccinia Venus inconclusive, MARV entry inh inconclusive, HCMV antiviral -92.9, Lassa entry inh inconclusive, VACV mCherry inh inconclusive
O=C(Nc1ccc2c(c1)CCCN2C(=O)c1ccccc1)c1ccccc1Br	FMDV antiviral inconclusive, HCMV antiviral -70 (no result: Vaccinia Venus, MARV entry inh, Lassa entry inh, VACV mCherry inh)
Cc1cccc(N2CCN(C(=O)C3CC(=O)N(C4CCCC4)C3)CC2)c1C (centres undefined)	FMDV antiviral inconclusive, MARV entry inh inconclusive, HCMV antiviral -63
CC[C@@H](C)[C@H](C(CC(=O)N1CCCC1[C@@H](OC)[C@H](C)C(=O)N[C@H](Cc1ccccc1)c1nccs1)OC)N(C)C(=O)[C@H](NC(=O)[C@@H](C(C)C)N(C)C)C(C)C (some centres undefined)	Vaccinia Venus inconclusive, HCMV antiviral -90.7, Lassa entry inh inconclusive
CCOC(=O)c1ccc(N2C(=O)c3[nH]nc(-c4ccc(C)cc4)c3C2c2ccc(O)c(OCC)c2)cc1 (centres undefined)	FMDV antiviral inconclusive, MARV entry inh inconclusive, HCMV antiviral -101, Lassa entry inh inconclusive
CSc1ccc2c(c1)N(CCC1CCCCN1C)c1ccccc1S2 (centres undefined)	Vaccinia Venus inconclusive, MARV entry inh 10.3µM, HCMV antiviral inconclusive, Lassa entry inh 5.17µM
O=C1/C(=C/c2ccccc2)CN(C(=O)CCN2CCOCC2)C/C1=C\c1ccccc1	FMDV antiviral 8.9µM, Vaccinia Venus inconclusive, MARV entry inh inconclusive, Lassa entry inh 1.4µM, VACV mCherry inh inconclusive
Cc1cccc(Nc2nc(-c3ccc(F)cc3)cs2)n1	MARV entry inh inconclusive, Lassa entry inh 12.6µM
COc1cc(=O)n2c(c1C(=O)NC(C)c1ccco1)CCN(Cc1ccnc3ccccc13)CC2 (centres undefined)	none (no result: MARV entry inh, HCMV antiviral, Lassa entry inh)
O=C(NC(=O)c1cc([N+](=O)[O-])ccc1Cl)C1=C(N2CCCC2)COC1=O	FMDV antiviral 20µM, VACV mCherry inh inconclusive (no result: MARV entry inh, Lassa entry inh)
COc1ccc(-c2nc3c(c(SCC(=O)Nc4cccc(O)c4)n2)Cc2c(CO)cnc(C)c2O3)cc1	HCMV antiviral -62.5!, Lassa entry inh inconclusive (no result: MARV entry inh)
CC1(C)CC(=O)C=C(c2cccc(Br)c2)C1	HCMV antiviral -64 (no result: MARV entry inh, Lassa entry inh)
Cc1ccc(-c2nn(C)c(=O)c3ccccc23)cc1CNC(=O)c1ccccc1	MARV entry inh inconclusive, Lassa entry inh 11µM
COc1ccc(OC)c(NC(=O)Nc2cccc(OCc3cc(=O)n4cc(C)ccc4n3)c2)c1	none (no result: MARV entry inh)
CCOc1ccc(Nc2sc(C(=O)c3ccc4c(c3)OCO4)c(N)c2S(=O)(=O)c2ccc(C)cc2)cc1	none (no result: MARV entry inh)
CCc1cc(=O)oc2cc(C)c(CN3CCC[C@@H](C)C3)c(O)c12	none (no result: FMDV antiviral, Vaccinia Venus, HCMV antiviral, Lassa entry inh, VACV mCherry inh)
Cc1ccc(-n2nc(C(=O)N(C)Cc3ccccc3)c3c4ccccc4n(C)c3c2=O)cc1	none
CCC(C)n1c(=S)[nH]c2c(sc3ccc([N+](=O)[O-])cc32)c1=O (centres undefined)	FMDV antiviral 35µM, HCMV antiviral inconclusive
CC(C)C(=O)Nc1ccc(NC(=O)c2cccnc2)cn1	none (no result: VACV mCherry inh)
CCN(CC)CCNc1ncnc2c1sc1nc(N3CCOCC3)c3c(c12)CC(C)(C)SC3	none (no result: Vaccinia Venus, VACV mCherry inh)
